aSyn UTR act: Activators via SNCA 5'UTR binding, MLPCN | alpha-synuclein 5'UTR reporter, activators screen | activity score, % (tested at 7.5 µM), hits read low | 7.1% of 300,000 active; in the data active means activity score below about -60%
Numbers without * were called inactive. Not all results are given here.

SMILES	aSyn UTR act
CSc1ccc(-c2sc(Nc3cccc4ccccc34)n[n+]2-c2ccccc2)cc1	-143*
CCCN1CCN(C(=O)c2cc(COc3ccc(F)c(F)c3)on2)CC1	-74*
O=c1oc(Nc2ccccc2Cl)nc2ccccc12	-91*
Cc1ccc(C(=O)NCCc2csc(-c3cccnc3)n2)cc1	-77*
COc1ccc(-n2nc(C(=O)NCC(=O)N3CCN(c4ccc(F)cc4)CC3)c3ccccc3c2=O)c(OC)c1	-65*
COc1ccc(NC(=O)Nc2ccc3c(c2)CCC3)cc1	-149*
O=C(OCC(=O)N1CCCC1)c1ccccc1O	-85*
N/C(=N\N=C\c1ccc(O)cc1)c1nonc1N	-182*
O=[N+]([O-])c1ccc(-c2csc(NN=C3CCCC3)n2)cc1	-177*
COc1cc(-c2nc3ccccc3s2)ccc1O	-222*
Clc1ccc(-n2ncc3c(N4CCCC4)ncnc32)cc1	92
NC(=O)c1oc2ccccc2c1NC(=O)c1ccc([N+](=O)[O-])o1	100
COc1cc2nc(CN(C)Cc3ccc(OC)c(OC)c3OC)[nH]c(=O)c2cc1OC	-90*
CCN1CCN(c2ccc(NC(=O)c3cccc(F)c3)cc2Cl)CC1	-82*
CN(C)c1ccc(-c2ccc3c(=O)c4ccccc4n(C)c3c2)cn1	-106*
Cc1ccc(C(=O)Nc2ncc3c(Cl)cccc3n2)cc1	65
Cc1cc(C)nc(Nc2n[nH]c(-c3cccc4ccccc34)n2)n1	-88*
Cc1noc(C)c1C(=O)OCC(=O)c1cc(C)n(Cc2ccccc2Cl)c1C	-98*
O=C(c1cc2ccccc2oc1=O)N(c1ccc(Cl)cc1)C1C=CS(=O)(=O)C1 (stereo not drawn)	-155*
CCOC(=O)c1ccc(NC(=S)Nc2ccc(C)cc2)cc1	-145*
Cc1cc(C)cc(C(=O)NC(=S)Nc2ccc3c(c2)OCCO3)c1	-219*
CCN=c1scc(C)n1/N=C/c1ccsc1	-226*
COc1cc2c(cc1NC(=O)COC(=O)[C@@H](NS(=O)(=O)c1cccc(Cl)c1)C(C)C)oc1ccccc12	-103*
O=C(CCCN1C(=O)/C(=C/c2ccccc2Cl)SC1=S)NNC(=O)c1ccc(Cl)cc1	65
Cc1cc(C)c(C)c(OCC(=O)O/N=C(\N)c2ccccn2)c1	-110*
SMILES	aSyn UTR act
Cc1ccc(C2(C)NC(=O)N(CC(=O)Nc3ccc(-c4nc5ccc(C)cc5s4)cc3)C2=O)cc1 (stereo not drawn)	-160*
O=C(N/N=C/c1cccc(F)c1)c1csc2c1CCCC2	-144*
CC(=O)c1cccc(NC(=O)NC2CCCCCCC2)c1	-70*
CCCN1CCN(c2ncnc3c2nnn3Cc2ccccc2)CC1	-69*
Cc1onc(-c2c(F)cccc2Cl)c1C(=O)O/N=C(\N)c1ccc([N+](=O)[O-])o1	-80*
COc1cc(/C=N/NS(=O)(=O)c2ccc3ccccc3c2)ccc1OCc1ccc(C(=O)O)cc1	84
O=C(Cc1noc2ccccc12)Nc1ccc(Cl)cc1	-69*
CC(=O)COc1ccc2c(c1C)O/C(=C\c1ccco1)C2=O	-213*
Cc1cccc(-n2ncc3c(NCc4ccccc4)ncnc32)c1	-140*
CSc1nc(/C=C2\C=Nc3ccccc32)c(O)n1C	-152*
Cc1ccc(/C=N/n2cc(-c3ccccc3)[nH]c2=S)s1	-169*
CCc1ccc(-c2csc(-c3c[nH]c4ccccc34)n2)cc1	-308*
C=CCn1c(C)cc(-c2csc(NC(=O)C3=COCCO3)n2)c1C	-89*
COC(=O)c1ccc(Oc2cc(C)nc(-n3nc(C)cc3C)n2)cc1	65
c1csc(-c2nc3ccccc3s2)c1	-148*
CN(C)/C=C/C(=O)c1ccc(-c2ccc(Cl)cc2Cl)o1	-106*
COc1ccc(NC(=O)/C(C#N)=C\c2cc(C)n(-c3ccc4c(c3)OCO4)c2C)cc1	-107*
O=C(CCCOc1ccccc1)N1CCCc2ccccc21	-73*
O=C(Nc1ccccc1)c1ccc(-c2ccc(Br)cc2)o1	-93*
O=C(Nc1cccnc1)c1ccc(Oc2ccccc2)cc1	-70*
Nc1ccc2c(c1)COc1ccccc1O2	-133*
Cc1ccc(C(=O)Nc2nccs2)cc1	-124*
C/C(=N\Nc1ccc(C(=O)O)cc1)c1ccc(Cl)s1	-87*
Nc1ccc(Oc2cccc(Oc3ccc(N)cc3)c2)cc1	87
Cc1c(N=c2c(=O)c3ccccc3c2=O)c(=O)n(-c2ccccc2)n1C	-140*
SMILES	aSyn UTR act
COc1nc(-c2ccccc2)ccc1-c1noc(C)n1	-112*
NC(=O)c1ccccc1-c1nc(-c2ccccc2)no1	-82*
COc1ccc(C(=O)C(OC(=O)c2ccccc2)c2ccccc2)cc1 (stereo not drawn)	-169*
Cc1ccc(/C(N)=N/OC(=O)/C=C/c2ccccc2)cc1	-63*
COc1ccc2oc(C(=O)NCCC(C)C)c(C)c2c1	-143*
O=C(CCl)NN1C(=O)NC(c2ccccc2)(c2ccccc2)C1=O	-86*
O=C(CSc1nc2ccccc2o1)N/N=C/c1ccco1	-82*
O=C(Nc1ccccc1N1CCCC1)c1cc2ccccc2o1	-252*
Cc1cc(C(=O)NCc2csc(-c3ccccc3)n2)no1	-82*
O=[N+]([O-])c1cc(CN2CCN(c3cccc(C(F)(F)F)c3)CC2)c2cccnc2c1O	71
CCNC(=O)c1ccc(CSc2nc3ccccc3s2)cc1	-65*
Cc1ccc(NC(=O)CNC(=O)c2ccco2)cc1	-120*
CN1c2ccccc2C(O)=C(C(=O)Nc2ccccc2)S1(=O)=O	-84*
CC(C)Cc1cc(-c2ccco2)c(C#N)c(N)n1	70
O=C(COc1ccc(Br)cc1Cl)NC(=S)Nc1ccccn1	-100*
FCCCOc1ccc(-c2nccc(-c3ccccn3)n2)cc1	-63*
Fc1ccccc1-c1nc(-c2ccc(Cl)cc2)no1	-203*
O=C(c1cc2ccccc2oc1=O)N(Cc1ccco1)C1CCS(=O)(=O)C1 (stereo not drawn)	-97*
Cc1ccc2nc(=O)c(NNc3ccccc3)cnc2c1	-218*
COC(=O)Cc1nc(NC(=O)c2cccs2)sc1C	-82*
O=C(N/N=C/c1ccc(O)cc1)c1cccc(N/N=C/c2ccc(O)cc2)c1	-108*
Cc1cccc(-n2c(N)c(C(=O)NCCN3CCOCC3)c3nc4ccccc4nc32)c1	-83*
C/C(=N\Nc1cccc2cccnc12)c1ccc(N)cc1	-93*
COc1ccc(-c2cc(C(=O)Nc3cccnc3)no2)cc1OC	-187*
O=C(NC(=S)NC1CCCCCC1)c1cncc(Br)c1	-168*
SMILES	aSyn UTR act
c1ccc(CN2CCN(C3=Nc4cccc5cccc3c45)CC2)cc1	-101*
COc1ccc(O)c(C(=O)C2c3ccccc3C(=O)N2c2ccc(C)cc2)c1 (stereo not drawn)	-116*
Cc1nc(N)sc1-c1csc(Nc2ccccc2)n1	-130*
Cc1ccc(COc2cccc(/C=N/NC(=O)c3nnn(-c4nonc4N)c3C)c2)cc1	-152*
O=C(N/N=C/c1cc(Br)cs1)c1c[nH]c2ccccc12	-68*
Cc1ccc(C)n1-c1ccc(C(=O)Nc2ccccc2)cc1	-82*
CSc1ccccc1NC(=S)NCc1ccc(Cl)cc1	-110*
N=c1c(C(=O)NCCN2CCOCC2)cc2c(=O)n3ccccc3nc2n1CCc1ccccc1	-83*
Cc1ccc(NC(=O)c2cc3c(s2)CCCC3)cc1	-193*
Cc1ccc(C)c(N(CC(=O)Nc2ccc(-c3nc4ccc(C)cc4s3)cc2)S(C)(=O)=O)c1	-80*
COc1cc(Cl)cc(/C=C/c2ccc3ccccc3n2)c1OC(C)=O	-127*
Cc1ccc(CNC(=O)Nc2ccc(Cl)cc2)cc1	-99*
O=C(Cn1cnc2ccccc2c1=O)c1ccc(Cl)cc1	-90*
CCc1nnc(NC(=O)CSc2ccc(-c3nc4ccc(C)cc4[nH]3)cn2)s1	-159*
